Experimental findings from PubChem BioAssay (Tox21) are described below.

Inconclusive results are not listed. Where a call stands in place of a potency, no number is given. Unmarked numbers belong to inactive results. Active and inactive are the calls of the source. The call rests on the fitted dose curve.
Potency means the concentration at half of the fitted maximal effect.

The nature of this experiment: p53 small molecule agonists, cell-based qHTS assay: qHTS cell viability counter screen (AID 1963581). Further: nearly all actives have a fitted effect of over 45% in size. The note with it: p53RE-bla HCT-116 viability, ATP luminescence, 16 h; series mostly up to 66 µM. The text has this:
National Center for Advancing Translational Sciences [NCATS]
Division of Preclinical Innovation [DPI]
U.S. Environmental Protection Agency [EPA]
National Institutes of Environmental Health Sciences [NIEHS]
National Toxicology Program [NTP]
U.S. Food and Drug Administration [FDA]
p53, a tumor suppressor protein, is activated following cellular insult, including DNA damage and other cellular stresses. The activation of p53 regulates cell fate by inducing DNA repair, cell cycle arrest, apoptosis, or cellular senescence. The activation of p53, therefore, is a good indicator of DNA damage and other cellular stresses. The CellSensor p53RE-bla HCT-116 cell line (Invitrogen) contains a stably integrated beta-lactamase reporter gene under control of the p53 response elements. The activation of the reporter gene under culture conditions can be detected by fluorescence intensity. This cell line was used to screen the Tox21 compound library in a 1536-well plate format and to identify agonists that activate the p53 signaling pathway. The cytotoxicity of the Tox21 compound library against the p53 RE-bla HCT-116 cell line was tested in parallel by measuring the intra cellular ATP content in the same wells.
Tox21 Assay Protocol Summary:
The p53RE-bla cells were dispensed at 4,000 cells/5 ul/well in 1536-well black wall/clear bottom plates using a Multidrop dispenser. After the assay plates were incubated at a 37 C/5% CO2 incubator for 5 hours, 23 nL of compounds dissolved in DMSO, positive controls or DMSO only was transferred to the assay plate by a pin tool. The plates were incubated at 37 C for 16 hours. After 1 uL of LiveBLAzerTM B/G FRET substrate was added using a Flying Reagent Dispenser, the plates were incubated at room temperature for 2 hours, and fluorescence intensity was measured by an Envision plate reader. For cell viability readout that measures cytotoxicity, 4 ul/well of CellTiter-Glo reagent was added into the assay plates using a Flying Reagent Dispenser. After 30 min incubation at room temperature, the luminescence intensity in the plates was measured using a ViewLux plate reader.
A general note: In qHTS, concentration-response curves come from the screen itself.
`Cc1c(F)c(F)c(COC(=O)C2C(/C=C(\Cl)C(F)(F)F)C2(C)C)c(F)c1F` (stereo not given): the Potency entry is “inactive”. On the same count and under the same terms, the same measure for `CCCCS(=O)(=O)Cl`: “inactive”; for `CN(C)CCN(C)C`: “inactive”. As for `CC(C)C(Br)C(=O)NC(N)=O` (stereo not given), the Potency result was “inactive”. As for `CCc1ccc(C(=O)NN(C(=O)c2cc(C)cc(C)c2)C(C)(C)C)cc1`, the Potency entry was “inactive”. On to `Cc1ccccc1CO[C@@H]1C[C@@]2(C(C)C)CC[C@]1(C)O2`, for which the Potency entry is “inactive”. On the same count and under the same terms, the value for `CCCOc1nn(C(=O)NS(=O)(=O)c2ccccc2C(=O)OC)c(=O)n1C` was “inactive”; that for `C=CC(=O)OC` was “inactive”. Regarding `CC(C)(C)C(O)/C(=C\c1ccc(Cl)cc1Cl)n1cncn1` (stereo not given), the Potency entry was “inactive”. Regarding `O=[N+]([O-])C(Br)(CO)CO`, the Potency result is “inactive”.

Turning to `C=C(C)C(=O)OCCCCOC(=O)C(=C)C`, the Potency result was “inactive”. In the case of `CCCSP(=S)(OCC)Oc1ccc(Cl)cc1Cl` (stereo not given), the Potency result was “inactive”. Consider `ClC=C(Cl)Cl`, for which the Potency result was “inactive”. Turning to `COc1cc(OC)nc(NC(=O)NS(=O)(=O)c2ncccc2OCC(F)(F)F)n1`, the Potency entry is “inactive”. Turning to `CCOC(=O)COc1cc(-c2nn(C)c(OC(F)F)c2Cl)c(F)cc1Cl`, the Potency result was “inactive”. Same read-out and setting: the same measure for `ClC(Cl)=C(c1ccc(Cl)cc1)c1ccccc1Cl`: “inactive”; for `C=CC(=O)OCCCCO`: “inactive”. For the compound `N#CC(Br)(Br)C(N)=O`, the Potency result was “inactive”. On to `O=[N+]([O-])c1cc(Cl)c(Cl)cc1Cl`, for which the Potency entry was “inactive”. For the compound `CC(=O)Nc1ccc2c(c1)Cc1ccccc1-2`, the Potency result was “inactive”. Consider `CCCN(CCC)c1c([N+](=O)[O-])cc(S(C)(=O)=O)cc1[N+](=O)[O-]`, for which the Potency entry was “inactive”. With `Nc1c(Br)cc(Br)c2c1C(=O)c1ccccc1C2=O`, the activity change, negative = cytotoxicity was 13.4% [at 13.5 µM].

With `Cc1ccc2c(c1)C1CN(C)CCC1N2` (stereo not given), the activity change, negative = cytotoxicity was 13.5% [at 13.5 µM].

Consider `COC(=O)N(OC)c1ccccc1COc1ccn(-c2ccc(Cl)cc2)n1`, for which the Potency result was “inactive”.

Take `O=C1OC(c2ccc(O)c(S(=O)(=O)O)c2)(c2ccc(O)c(S(=O)(=O)O)c2)c2c(Br)c(Br)c(Br)c(Br)c21`: the Potency entry was “inactive”. For `CCNP(=S)(OC)O/C(C)=C/C(=O)OC(C)C` (stereo not given), the Potency result is “inactive”. As to `CCOC(=O)c1ncn2c1CN(C)C(=O)c1c(I)cccc1-2`, the Potency result was “inactive”. Same read-out and setting: the value for `C[C@H]1[C@H](c2ccc(Cl)cc2)SC(=O)N1C(=O)NC1CCCCC1` was “inactive”. Same read-out and setting: the same measure for `Cc1nnc2n1-c1sc(CCC(=O)N3CCOCC3)cc1C(c1ccccc1Cl)=NC2`: “inactive”; for `CC(=O)[O][Sn]([c]1ccccc1)([c]1ccccc1)[c]1ccccc1`: 10.2 µM (active). On the same count and under the same terms, the value for `NCCc1cc(O)c(O)cc1O` was “inactive”; that for `CCc1cc(OC)c(C[C@H](C)N)cc1OC` was “inactive”. As to `CC#C[C@]1(O)CC[C@H]2[C@@H]3C[C@H](C)C4=CC(=O)CC[C@]4(C)[C@H]3CC[C@@]21C`, the Potency entry is “inactive”. `CCN(CC)c1c([N+](=O)[O-])cc(C(F)(F)F)c(N)c1[N+](=O)[O-]`: the Potency result is “inactive”.

For the compound `O=C(O)C1(c2ccc3c(c2)OC[C@H](Cc2ccc(-c4ccccc4)cc2)[C@H]3O)CCCC1`, the Potency was 32.4 µM (active). The same measure, in the same setting: the value for `C[C@@H]1CC2=CC(=O)CC[C@@H]2[C@H]2CC[C@@]3(C)[C@@H](CC[C@]3(C)O)[C@@H]21` was “inactive”; that for `CCCCC(O)(Cn1cncn1)c1ccc(Cl)cc1Cl` (stereo not given) was “inactive”. Turning to `Cc1c(Cl)c(=O)oc2cc(OP(=O)(OCCCl)OCCCl)ccc12`, the Potency entry is “inactive”. `N#Cc1ccc(N(CC(N)=O)CC(F)(F)F)cc1C(F)(F)F`: the Potency result is “inactive”. `CCOP(=S)(NC(C)C)Oc1ccccc1C(=O)OC(C)C` (stereo not given): the Potency result is “inactive”.
